{"source": "PubChem BioAssay (NCATS)", "note": "Results filed as inconclusive are left out. Activity calls are given as the source filed them. Calls follow the shape of the dose curve; as a rule, active = well fitted inhibition curve with a large enough effect; inconclusive = small, poorly fitted or top-dose-only effect; inactive = no such curve, though single readings can be large or run the other way. Potency is read from the fitted curve at half-maximal effect.", "data": [{"assay": "qHTS Screen of the MIPE 4.0 Collection Against Ewings Sarcoma (TC32) (AID 1259256); also: nearly all actives have a fitted effect of over 45% in size;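 as to viability (percent of control): 100% = DMSO-treated cells and 0% = medium-only wells without cells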", "conditions": "TC32 Ewing sarcoma viability, CellTiter-Glo, 48 h; series mostly up to 45.8 µM; viability (percent of control): at the top concentration", "summary_of_the_method": "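Log-phase cells in RPMI with 5% FBS attached for 4 h, then received compounds as a titration for 48 h at 37C, 5% CO2. Viability was read by CellTiter-Glo luminescence and normalized to DMSO and no-cell wells.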", "values": [{"smiles": "CC(O)=C(C#N)C(=O)Nc1cc(Br)ccc1Br", "Potency": "20.9 µM (active)"}, {"smiles": "O=S(=O)(CC1CS1)c1ccc(Oc2ccccc2)cc1", "note": "(stereo not given)", "Potency": "16.6 µM (active)"}, {"smiles": "Cc1c(C(=O)c2cccc3ccccc23)c2cccc3c2n1[C@H](CN1CCOCC1)CO3", "Potency": "26.4 µM (active)"}, {"smiles": "O=C(Nc1ccncc1)C(=O)c1cn(Cc2ccc(Cl)cc2)c2ccccc12", "viability (percent of control)": "110% (inactive)"}, {"smiles": "CN1[C@H]2CC(O)C[C@H]1[C@H]1O[C@H]12", "note": "(stereo not given in full)", "Potency": "23.5 µM (active)"}]}]}
